About 83,000 compounds went through this panel and 20% of them were active in at least one assay; those are over-represented in the sample as a whole.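 Step 1: grow cells in 96-well plates. Step 2: add test compound at a single concentration. Step 3: incubate 48 h. Step 4: record percent growth.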 A number with no mark means an inactive call. The source made the active and inactive calls. Rule for the calls: active = growth percent below 10; inactive = the rest.

Among the test systems are SR leukemia; RPMI-8226 leukemia; OVCAR-8 ovarian; OVCAR-5 ovarian; OVCAR-4 ovarian; SK-OV-3 ovarian; IGROV1 ovarian; OVCAR-3 ovarian; HS 578T breast; NCI/ADR-RES ovarian; T-47D breast; BT-549 breast; MDA-MB-435 melanoma; SW-620 colon; MCF7 breast; HCT-116 colon; HCC-2998 colon; KM12 colon.
Test in all cases: NCI-60 one-dose screen, 48 h (100 = growth as untreated, 0 = no growth, -100 = all killed)
Conditions in all cases: 10 µM unless noted

In the case of `O=C(NNc1nc2cc(F)c(F)cc2n2c(CN3CC4CNCC4C3)ccc12)c1ncccn1` (centres undefined), the growth in the assay on SR leukemia was 1.34% (active); in the assay on RPMI-8226 leukemia, 18.7%; in the assay on OVCAR-8 ovarian, 7.54% (active); in the assay on OVCAR-5 ovarian, 40%; with OVCAR-4 ovarian it was 21.6%; in the assay with SK-OV-3 ovarian, 7.21% (active). Further, the growth with IGROV1 ovarian was 14.9%; with OVCAR-3 ovarian, 34.6%; in the assay with HS 578T breast, 71.5%; in the assay with NCI/ADR-RES ovarian, 62.3%; in the assay with T-47D breast, 13.8%; in the assay with BT-549 breast it was 28.1%. Moreover, the growth with MDA-MB-435 melanoma was 20.4%; in the assay with SW-620 colon, 22.6%; in the assay on MCF7 breast, 9.66% (active); with HCT-116 colon, 11.7%; in the assay with HCC-2998 colon, 24.7%; in the assay with KM12 colon, 19.2%.

In the case of `O=C(CSc1nnc(-c2ccc(Cl)cc2)n1-c1ccccc1)Nc1ccc(Br)cc1`, the growth in the assay with SR leukemia was 13.3%; in the assay with RPMI-8226 leukemia, 17.5%; in the assay on OVCAR-8 ovarian, -27.5% (active); in the assay on OVCAR-5 ovarian it was 2.37% (active); in the assay on OVCAR-4 ovarian it was -1.23% (active); with SK-OV-3 ovarian, -35.9% (active). For the same compound, the growth in the assay on IGROV1 ovarian is 16.6%; in the assay on OVCAR-3 ovarian, -24.5% (active); in the assay on HS 578T breast, 17.8%; with NCI/ADR-RES ovarian it was 12.3%; in the assay on T-47D breast, 8.35% (active); with BT-549 breast, 36.7%. In addition, the growth with MDA-MB-435 melanoma was 27.2%; in the assay with SW-620 colon, 37.9%; in the assay on MCF7 breast, 38.6%; in the assay with HCT-116 colon, -64.2% (active); in the assay with HCC-2998 colon it was 77.9%; with KM12 colon, 45.4%.

Consider `CC(=O)N1C(=S)NC(=O)C1CC(C)C` (centres undefined), for which the growth in the assay with SR leukemia was 101%; in the assay on RPMI-8226 leukemia, 99%; in the assay with OVCAR-8 ovarian it was 103%; in the assay on OVCAR-5 ovarian, 100%; with OVCAR-4 ovarian, 99.5%; with SK-OV-3 ovarian, 101%. Besides, the growth was 104% with IGROV1 ovarian; 118% in the assay with OVCAR-3 ovarian; 110% with HS 578T breast; 105% in the assay on NCI/ADR-RES ovarian; 100% in the assay with T-47D breast; 115% in the assay with BT-549 breast. For the same compound, the growth with MDA-MB-435 melanoma is 103%; in the assay with SW-620 colon, 102%; in the assay with MCF7 breast, 97.7%; in the assay with HCT-116 colon it was 106%; in the assay on HCC-2998 colon it was 108%; with KM12 colon it was 101%.

`Cc1c(F)cc(C(N)=O)cc1NCC(=O)Nc1ccc([N+](=O)[O-])cc1`: the growth in the assay with SR leukemia was 107%; in the assay with RPMI-8226 leukemia it was 110%; with OVCAR-8 ovarian, 99.8%; with OVCAR-5 ovarian, 89.5%; in the assay with OVCAR-4 ovarian it was 67.8%; in the assay with SK-OV-3 ovarian, 106%. Besides, the growth is 80.1% in the assay on IGROV1 ovarian; 96.7% with OVCAR-3 ovarian; 88.4% in the assay with HS 578T breast; 96.6% in the assay with NCI/ADR-RES ovarian; 102% in the assay with T-47D breast; 98% with BT-549 breast. In addition, the growth in the assay with MDA-MB-435 melanoma is 99.8%; in the assay with SW-620 colon, 92.9%; in the assay on MCF7 breast, 87.1%; with HCT-116 colon it was 99.9%; in the assay with HCC-2998 colon, 105%; with KM12 colon, 98.6%.

For the compound `O=C(CCn1c[n+](CC(=O)c2ccc(-c3ccccc3)cc2)c2ccccc21)Nc1cccc2cccnc12`, the growth with SR leukemia is 9.22% (active); with RPMI-8226 leukemia, 3.25% (active); with OVCAR-8 ovarian it was 52.5%; in the assay with OVCAR-5 ovarian it was 81.9%; in the assay with OVCAR-4 ovarian it was 24.8%; in the assay on SK-OV-3 ovarian, 74.9%. In addition, the growth in the assay with IGROV1 ovarian was 10.5%; with OVCAR-3 ovarian, 28.5%; with HS 578T breast it was 62.8%; with NCI/ADR-RES ovarian it was 99.1%; with T-47D breast, 21.6%; with BT-549 breast it was 53.7%. Also, the growth is 32.2% with MDA-MB-435 melanoma; 65.2% in the assay with SW-620 colon; 19.8% in the assay on MCF7 breast; 56% with HCT-116 colon; 38.9% in the assay on HCC-2998 colon; 14.5% in the assay with KM12 colon.

As for `O=C1[C@H]2Cc3c([nH]c4ccccc34)[C@@H](c3ccc(Cl)cc3)N2C(=O)CN1C1CCN(Cc2ccccc2)CC1`, the growth in the assay on SR leukemia is 10.4%; in the assay with RPMI-8226 leukemia it was 17%; in the assay with OVCAR-8 ovarian it was 72.7%; with OVCAR-5 ovarian, 74.8%; with OVCAR-4 ovarian, 49.1%; in the assay on SK-OV-3 ovarian, 79.7%. In addition, the growth is 33.5% in the assay with IGROV1 ovarian; 47.7% with OVCAR-3 ovarian; 68.1% in the assay with HS 578T breast; 51.3% with NCI/ADR-RES ovarian; 55.9% in the assay with T-47D breast; 83.9% in the assay with BT-549 breast. Further, the growth was 43.8% with MDA-MB-435 melanoma; 62.5% with SW-620 colon; 12.6% with MCF7 breast; 33% with HCT-116 colon; 40.3% in the assay on HCC-2998 colon; 47.7% in the assay on KM12 colon.

For `Cn1ccnc1C(=O)/C=C/C=C/c1ccc(C(=O)Nc2ccc(F)cc2)cc1`, the growth is 10.8% with SR leukemia; -5.49% (active) in the assay on RPMI-8226 leukemia; 13.6% with OVCAR-8 ovarian; 33.7% in the assay on OVCAR-5 ovarian; 45.7% in the assay with OVCAR-4 ovarian; 67.1% with SK-OV-3 ovarian. Besides, the growth is 10.5% in the assay on IGROV1 ovarian; 5.1% (active) in the assay on OVCAR-3 ovarian; 39.1% in the assay on HS 578T breast; 26.7% in the assay with NCI/ADR-RES ovarian; 28.2% with T-47D breast; 36.3% in the assay on BT-549 breast. Moreover, the growth in the assay with MDA-MB-435 melanoma is 4.45% (active); in the assay with SW-620 colon it was -2.98% (active); in the assay on MCF7 breast, 13.3%; in the assay with HCT-116 colon, -36.3% (active); in the assay with HCC-2998 colon it was 66.4%; with KM12 colon it was 17.1%.

For the compound `CCN(CC)c1cn(-c2ccc(S(N)(=O)=O)cc2)nn1`, the growth in the assay on SR leukemia is 97%; in the assay on RPMI-8226 leukemia it was 103%; in the assay with OVCAR-8 ovarian, 102%; with OVCAR-5 ovarian, 105%; in the assay on OVCAR-4 ovarian, 101%; with SK-OV-3 ovarian, 113%. For the same compound, the growth was 113% with IGROV1 ovarian; 110% in the assay on OVCAR-3 ovarian; 98.3% in the assay on HS 578T breast; 109% in the assay on NCI/ADR-RES ovarian; 108% in the assay on T-47D breast; 109% in the assay on BT-549 breast. The growth is 104% in the assay on MDA-MB-435 melanoma; 101% in the assay with SW-620 colon; 97.5% in the assay on MCF7 breast; 116% in the assay on HCT-116 colon; 107% in the assay with HCC-2998 colon; 102% in the assay on KM12 colon.
